PubChem BioAssay AID1159580 (chemical genetic matrix, 2015)
“And” between values parts separate entries of the source, which are not always exact repeats. Identical values can stand only once. Hit rate of the full screen: of about 5,500 compounds, about 2,000 (36%) were called active. Another 18% or so got no clear call; they are omitted. Rule as the data show it: active = normalized growth mostly below about 0.91 (no sharp cut-off); inconclusive = no clear call, values can overlap the other calls; inactive = mostly above about 0.92. This is one part of the list.

Assay: chemical genetic growth profiling, strain panel (AID 1159580);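 also: tested at 20 µM; growth read once vehicle control cultures reached saturation at 30 °C; 1 = growth at the plate median or of vehicle wells; lower values mean less growth of the strain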
Conditions: S. cerevisiae deletion strains, growth OD

Measured: normalized growth

CC(C)c1c(O)ccc2c1CCC1[C@@](C)(C=O)CCC[C@]21C (stereo partly specified)
active: locus YAL030W, strain snc1, hits give low values 0.79 | locus YBL061C, strain skt5, hits give low values 0.833 | locus YBR009C, strain hhf1, hits give low values 0.476 | locus YBR021W, strain FUR4, hits give low values 0.476 | locus YBR023C, strain chs3, hits give low values 0.821 | locus YBR229C, strain ROT2, hits give low values 0.713 | locus YBR231C, strain swc5, hits give low values 0.722 | locus YCL011C, strain gbp2, hits give low values 0.783 | locus YCL016C, strain dcc1, hits give low values 0.803 | locus YCL029C, strain bik1, hits give low values 0.52 | locus YDL035C, strain GPR1, hits give low values 0.425 | locus YDL074C, strain BRE1, hits give low values 0.12 | locus YDL101C, strain DUN1, hits give low values 0.517 | locus YDL185W, strain tfp1, hits give low values 0.469 | locus YDL192W, strain arf1, hits give low values 0.246 | locus YDR101C, strain arx1, hits give low values 0.631 | locus YDR137W, strain rgp1, hits give low values 0.237 | locus YDR159W, strain sac3, hits give low values 0.54 | locus YDR162C, strain NBP2, hits give low values 0.171 | locus YDR195W, strain ref2 0.431 | locus YDR297W, strain sur2, hits give low values 0.772 | locus YDR318W, strain mcm21, hits give low values 0.35 | locus YDR388W, hits give low values 0.732 | locus YDR392W, strain spt3, hits give low values 0.415 | locus YDR502C, strain sam2, hits give low values 0.35 | locus YEL003W, strain gim4, hits give low values 0.834 | locus YER016W, strain bim1, hits give low values 0.789 | locus YER110C, hits give low values 0.853 | locus YER155C, strain BEM2, hits give low values 0.0936 | locus YER167W, strain BCK2, hits give low values 0.336 | locus YGL078C, strain dbp3, hits give low values 0.886 | locus YGL086W, strain mad1, hits give low values 0.274 | locus YGL248W, strain PDE1, hits give low values 0.36 | locus YGR078C, strain PAC10, hits give low values 0.303 | locus YGR135W, strain pre9, hits give low values 0.601 | locus YGR252W, strain gcn5, hits give low values 0.248 | locus YHR030C, strain SLT2, hits give low values 0.756 | locus YHR079C, strain IRE1 (second series), hits give low values 0.579 | locus YHR079C, strain IRE1, hits give low values 0.791 | locus YHR094C, strain hxt1, hits give low values 0.392 | locus YHR129C, strain ARP1, hits give low values 0.143 | locus YHR200W, strain rpn10, hits give low values 0.578 | locus YIL066C, strain RNR3, hits give low values 0.303 | locus YIL073C, strain SPO22, hits give low values 0.554 | locus YIL125W, strain kgd1, hits give low values 0.621 | locus YIR030C, strain dcg1, hits give low values 0.607 | locus YJL095W, strain BCK1 (second series), hits give low values 0.35 | locus YJL095W, strain BCK1, hits give low values 0.0842 and 0.826 | locus YJL129C, strain trk1, hits give low values 0.505 | locus YJL134W, strain LCB3, hits give low values 0.729 | locus YJL164C, strain tpk1, hits give low values 0.578 | locus YJL166W, strain qcr8, hits give low values 0.643 | locus YJL168C, strain set2, hits give low values 0.921 | locus YJL187C, strain SWE1 (second series), hits give low values 0.346 | locus YJR075W, strain HOC1, hits give low values 0.482 | locus YKL085W, strain MDH1 (second series), hits give low values 0.583 | locus YKL085W, strain MDH1, hits give low values 0.583 | locus YKL190W, strain CNB1, hits give low values 0.154 | locus YKR001C, strain vps1, hits give low values 0.0888 | locus YLL026W, hits give low values 0.79 | locus YLL041C, strain sdh2, hits give low values 0.895 | locus YLR027C, strain aat2, hits give low values 0.653 | locus YLR039C, strain RIC1, hits give low values 0.148 | locus YLR058C, strain SHM2, hits give low values 0.352 | locus YLR102C, strain apc9, hits give low values 0.432 | locus YLR113W, strain HOG1, hits give low values 0.782 | locus YLR221C, strain rsa3, hits give low values 0.692 | locus YLR258W, strain gsy2, hits give low values 0.768 | locus YLR262C, strain YPT6 (second series), hits give low values 0.255 | locus YLR262C, strain YPT6, hits give low values 0.219 | locus YLR268W, strain sec22, hits give low values 0.411 | locus YLR320W, strain mms22, hits give low values 0.62 | locus YLR330W, strain CHS5, hits give low values 0.228 | locus YLR342W, strain FKS1 (second series), hits give low values 0.208 | locus YLR342W, strain FKS1, hits give low values 0.774 | locus YLR371W, strain rom2, hits give low values 0.317 | locus YLR418C, strain cdc73, hits give low values 0.137 | locus YML016C, strain PPZ1, hits give low values 0.8 | locus YML032C, strain rad52, hits give low values 0.467 | locus YML120C, strain ndi1, hits give low values 0.465 | locus YML124C, strain tub3, hits give low values 0.507 | locus YMR078C, strain ctf18, hits give low values 0.422 | locus YMR205C, strain PFK2, hits give low values 0.617 | locus YMR223W, strain ubp8, hits give low values 0.429 | locus YMR307W, strain GAS1, hits give low values 0.306 | locus YNL067W, strain RPL9B, hits give low values 0.583 | locus YNL071W, strain lat1, hits give low values 0.424 | locus YNL233W, strain BNI4, hits give low values 0.172 | locus YNL250W, strain rad50, hits give low values 0.868 | locus YNL271C, strain bni1, hits give low values 0.875 | locus YNL298W, strain CLA4, hits give low values 0.847 | locus YNL307C, strain MCK1, hits give low values 0.0743 | locus YNL322C, strain KRE1, hits give low values 0.333 | locus YNR052C, strain pop2, hits give low values 0.53 | locus YOL006C, strain TOP1, hits give low values 0.396 | locus YOL147C, strain pex11, hits give low values 0.205 | locus YOR001W, strain rrp6, hits give low values 0.857 | locus YOR061W, strain CKA2, hits give low values 0.689 | locus YOR069W, strain VPS5, hits give low values 0.668 | locus YOR070C, strain gyp1, hits give low values 0.598 | locus YOR083W, strain WHI5, hits give low values 0.822 | locus YOR106W, strain vam3, hits give low values 0.563 | locus YOR136W, strain idh2, hits give low values 0.559 | locus YOR144C, strain elg1, hits give low values 0.48 | locus YOR184W, strain ser1, hits give low values 0.153 | locus YOR231W, strain MKK1, hits give low values 0.784 | locus YOR265W, strain rbl2, hits give low values 0.88 | locus YOR270C, strain vph1, hits give low values 0.739 | locus YOR316C, strain cot1, hits give low values 0.49 | locus YPL051W, strain arl3, hits give low values 0.769 | locus YPL055C, strain LGE1, hits give low values 0.147 | locus YPL240C, strain hsp82, hits give low values 0.626 | locus YPL241C, strain CIN2, hits give low values 0.487 | locus YPL256C, strain CLN2, hits give low values 0.814 | locus YPR119W, strain clb2, hits give low values 0.305 | locus YPR163C, strain tif3, hits give low values 0.345 | locus YPR167C, strain met16, hits give low values 0.314 | strain wtn01, hits give low values 0.304
inactive: locus YAL021C, strain ccr4, hits give low values 0.984 | locus YAL026C, strain drs2, hits give low values 0.93 | locus YBR171W, strain sec66, hits give low values 0.97 | locus YBR279W, strain paf1, hits give low values 0.955 | locus YCL061C, strain MRC1, hits give low values 1 | locus YCL069W, strain vba3, hits give low values 1.01 | locus YCR088W, strain abp1, hits give low values 0.996 | locus YDL005C, strain med2, hits give low values 1.01 | locus YDL040C, strain nat1, hits give low values 1.01 | locus YDR001C, strain nth1, hits give low values 1.01 | locus YDR069C, strain doa4, hits give low values 0.923 | locus YDR334W, strain swr1, hits give low values 1.01 | locus YDR335W, strain msn5, hits give low values 0.987 | locus YEL037C, strain rad23, hits give low values 1 | locus YEL061C, strain CIN8 (second series), hits give low values 0.99 | locus YER111C, strain swi4, hits give low values 0.999 | locus YER155C, strain BEM2 (second series), hits give low values 1 | locus YFR010W, strain ubp6, hits give low values 1 | locus YGL167C, strain pmr1, hits give low values 0.945 | locus YGL173C, strain kem1, hits give low values 1.01 | locus YGL227W, strain vid30, hits give low values 0.997 | locus YGL240W, strain doc1, hits give low values 0.926 | locus YGL253W, strain hxk2, hits give low values 0.96 | locus YHR013C, strain ard1, hits give low values 1.14 | locus YHR142W, strain chs7, hits give low values 0.899 | locus YJL092W, strain hpr5, hits give low values 0.995 | locus YJL115W, strain asf1, hits give low values 1.02 | locus YJL154C, strain vps35, hits give low values 1.02 | locus YJR066W, strain TOR1, hits give low values 0.826 | locus YKL009W, strain mrt4, hits give low values 0.998 | locus YKL068W, hits give low values 0.969 | locus YKL160W, strain elf1, hits give low values 0.915 | locus YKR026C, strain gcn3, hits give low values 1 | locus YKR091W, strain srl3, hits give low values 1.01 | locus YLL001W, strain dnm1, hits give low values 0.964 | locus YLR357W, strain rsc2, hits give low values 1.11 | locus YLR370C, strain arc18, hits give low values 1.01 | locus YLR384C, strain iki3, hits give low values 1.02 | locus YMR058W, strain fet3, hits give low values 0.991 | locus YMR125W, strain sto1, hits give low values 1.01 | locus YMR129W, hits give low values 0.972 | locus YMR231W, strain pep5, hits give low values 1.04 | locus YNL183C, strain NPR1, hits give low values 0.83 | locus YNL209W, strain ssb2, hits give low values 0.959 | locus YNL248C, strain rpa49, hits give low values 1.04 | locus YNL322C, strain KRE1 (second series), hits give low values 1.02 | locus YNR049C, strain mso1, hits give low values 1.01 | locus YOL012C, strain htz1 1.05 | locus YOR080W, strain dia2, hits give low values 0.996 | locus YOR290C, strain snf2, hits give low values 0.909 | locus YPL078C, strain atp4, hits give low values 0.996 | locus YPL106C, strain sse1, hits give low values 0.94 | locus YPR141C, strain kar3, hits give low values 0.999
